Screens deposited in PubChem BioAssay by National Center for Advancing Translational Sciences (NCATS).
Pin1 inhibitor = blocks the human prolyl isomerase Pin1; Q13526; Pin1 FP peptide displacement, HiFluor488, 10 min; Potency, µM (series often up to 115 µM), hits mostly inhibitors; 0.009% of 390,000 active; AID 504891; active = well fitted inhibition curve with a large enough effect in the polarisation, with a control signal flat, not every such curve was filed as active; inconclusive = small, poorly fitted or top-dose-only effect, or effect the other way, or a change in a side signal; inactive = no such curve, though single readings can be large or run the other way; the % refers to the polarisation
Target sequence (Q13526 whole entry, looked up): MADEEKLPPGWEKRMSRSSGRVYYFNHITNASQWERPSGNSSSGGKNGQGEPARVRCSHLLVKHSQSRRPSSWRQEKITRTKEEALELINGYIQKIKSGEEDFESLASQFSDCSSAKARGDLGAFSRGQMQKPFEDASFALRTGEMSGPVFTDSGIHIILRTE
PI4K2A block = blocks human PI4K2A kinase activity; Q9BTU6; purified PI4K2A, ADP-Glo luminescence, 1 h; hits give low values; activity change, negative = inhibition, % at 76.9 µM; 0.13% of 420,000 active; in the data active = activity change below about -50%; inconclusive = mostly about -30% to -49%
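ADP-Glo luminescence measured ADP generated by PI4K2A enzyme (4 ug/mL before mixing) with 1.2 mM PI substrate (pre-mix) and 300 microM ATP (pre-mix). Tris pH7.5 buffer with MgCl2, Triton X-100; 1 h reaction at ambient temperature.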
Tb PFK block = T. brucei PFK enzyme inhibition; T. brucei PFK, ADP-Glo luminescence; Potency, µM (series often up to 57.5 µM), hits mostly inhibitors; 0.17% of 330,000 active; AID 485367; also: nearly all actives have a fitted effect of over 60% in size
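ADP-Glo luminescence quantified ADP after 45 min at room temperature, with 1.25 nM T. brucei PFK, 0.1 mM ATP and 0.5 mM fructose-6-phosphate in pH 8.0 TEA buffer. qHTS titrations up to 57 µM; curves classified by quality.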
PI5P4Ka inh = inhibitors of human PI5P4K alpha; P48426; PI5P4Kalpha enzyme, ADP-Glo luminescence, 60 min; hits give low values; max response, %; 1.2% of 330,000 active; AID 652105; active = max response of -50% or lower; inconclusive = between -30% and -50%; inactive = -30% or higher; also: value at the top dose of about 77 µM
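Compounds were pin-transferred onto PI5P4Kalpha and substrate in HEPES pH 7.4 buffer with EGTA, CHAPS and 5% DMSO. ATP (5 microM final) started the reaction, which ran 60 minutes at room temperature before ADP-Glo detection.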
Tb PGK inh = T. brucei PGK inhibition; 0.043% of 380,000 active; PGK/GAPDH coupled, Kinase-Glo luminescence, 60 min; Potency, µM (top dose mostly 57.5 µM), most hits filed as inhibitors; also: nearly all actives have a fitted effect of over 60% in size
Target sequence (P07378 whole entry, looked up): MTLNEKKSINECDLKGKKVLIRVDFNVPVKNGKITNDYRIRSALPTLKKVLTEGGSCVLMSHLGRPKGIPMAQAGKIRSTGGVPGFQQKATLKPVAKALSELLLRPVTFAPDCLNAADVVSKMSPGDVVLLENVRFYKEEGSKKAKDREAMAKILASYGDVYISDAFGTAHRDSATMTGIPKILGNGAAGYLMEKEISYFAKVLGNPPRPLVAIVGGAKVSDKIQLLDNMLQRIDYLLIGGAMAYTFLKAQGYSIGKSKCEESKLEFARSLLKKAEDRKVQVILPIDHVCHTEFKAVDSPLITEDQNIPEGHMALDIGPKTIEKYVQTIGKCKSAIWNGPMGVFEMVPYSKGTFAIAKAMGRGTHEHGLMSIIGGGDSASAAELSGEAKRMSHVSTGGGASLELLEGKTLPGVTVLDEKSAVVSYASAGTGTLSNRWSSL
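Luminescent ATP detection (Kinase-Glo Plus) follows a 60-minute room-temperature incubation, with wells lacking PGK as controls. Buffer: 100 mM TEA (pH 7.6), 5 mM MgCl2, 0.01% Tween-20. Coupling enzyme GAPDH (100 nM final) supplies unstable 1,3-BPG in-well.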
A number is an active result; n = inactive; u = inconclusive; x = no result shown. This is one part of a sample in which hits are shown more often than they occur. Unless noted, calls follow the shape of the dose curve; as a rule, active = well fitted curve in the direction sought with a large enough effect; inconclusive = small, poorly fitted or top-dose-only effect, or another doubt; inactive = no such curve, though single readings can be large; an effect the other way counts as inactive or inconclusive.

SMILES | Pin1 inhibitor | PI4K2A block | Tb PFK block | PI5P4Ka inh | Tb PGK inh
COc1cc(C(Nc2ccccn2)c2ccc3ccc(C)nc3c2O)cc(OC)c1O (stereo unspecified) | u | n | u | -58 | n
O=C(O)c1cccc2cccc(-c3c4ccc(=O)c(O)c-4oc4c(O)c(O)ccc34)c12 | x | -55.3 | x | -94.9 | 2.51µM
Cc1c(C)c2cc(Cl)c(O)c(CN(C)C)c2oc1=O | n | n | n | x | n
Cc1cccc(NCc2nc(SCC(=O)Nc3ccccc3Br)n[nH]2)c1 | n | n | n | n | n
O=S(=O)(Nc1ccc(Cc2ccncc2)cc1)c1ccc(Cl)cc1 | n | n | n | n | n
N#CC1=C(N)C2=C(N3CCCCC3)CCCC2C1(C#N)C#N (stereo unspecified) | x | n | n | -54.0 | n
COc1ccc(C(=O)NCCc2nc3cc([N+](=O)[O-])ccc3n2C)cc1 | n | n | n | n | n
CCCNC(=O)Nc1cc(C)on1 | n | n | n | n | n
CCN1CCN(C(=O)c2ccc(-c3nc4ccccc4s3)s2)CC1 | n | n | n | n | n
Cc1cc[n+](-c2[nH]c(=O)sc2/C=N/NC([S-])=Nc2ccccc2)cc1 | u | n | n | -77 | n
CC(C)c1nc2cc(C(=O)N3CCNC(=O)C3c3ccc(F)cc3)ccc2o1 (stereo unspecified) | n | n | n | n | n
Cc1ccc(NC2=CC(=O)C(=O)c3ccccc32)cc1 | n | -66.3 | n | x | n
CC(C)=NNc1cnnc2ccc([N+](=O)[O-])cc12 | x | n | x | -68.9 | x
CC1CCCN(S(=O)(=O)c2ccc3c(c2)C(C)(C)C(=O)N3C)C1 (stereo unspecified) | n | n | n | n | n
COc1ccc(-c2cc(-c3ccc(O)cc3)nc(N)c2C#N)cc1 | n | n | n | n | n
Cc1cc(C)c2nc(N3C(=O)C(O)=C(C(=O)c4ccco4)C3c3cccc(O)c3)sc2c1 (stereo unspecified) | n | n | n | -60.5 | n
Cc1cnc(C(=O)OCC(=O)c2csc(N3CCCCC3)n2)cn1 | u | n | u | -60.1 | n
CC(=O)C1=C(C)NC(SCC(=O)c2ccc(F)cc2)=C(C#N)C1CC(C)C (stereo unspecified) | n | n | n | -57.0 | n
CC1(C)OC(C)(C)/C(=C/Nc2ccc(O)cc2)C1=O | u | n | n | -70.3 | n
CCOC(=O)Cn1c(=NC(=O)C2CC2)sc2c(C)cc(C)cc21 | n | n | n | n | n
O=C1C=C(Nc2ccc(O)cc2)C(=O)c2ccccc21 | u | -56.1 | u | u | u
O=C(O)CCSc1ncnc2sc(-c3ccccc3)cc12 | n | n | n | n | n
Cc1cc(C)c2nc(N3C(=O)C(O)=C(C(=O)c4ccco4)C3c3ccc(O)cc3)sc2c1 (stereo unspecified) | u | n | n | -65.5 | n
CC1OC(CC(=O)O)CC2=C1C(=O)c1c(O)cccc1C2=O (stereo unspecified) | x | -59.3 | x | n | n
COc1ccccc1CNc1nc(-c2cc(C)n(C)c2C)cs1 | u | n | n | -72.2 | n
SMILES | Pin1 inhibitor | PI4K2A block | Tb PFK block | PI5P4Ka inh | Tb PGK inh
Cc1ccc(N=c2ssnc2Cl)cc1 | n | n | n | -65.5 | n
O=C1c2ccccc2CN1CCSC(=S)N1CCOCC1 | n | n | n | n | n
CC(=O)C1=C(C)NC(SCC(=O)c2ccc(Cl)cc2)=C(C#N)C1CC(C)C (stereo unspecified) | n | n | n | n | n
COc1cc(-c2nnn(CC(=O)NC3CCS(=O)(=O)C3)n2)ccc1OCc1ccccc1 (stereo unspecified) | n | -60.2 | n | n | n
Cn1c(-c2ccccc2)c(/C=N/NC(=O)c2ccc(O)cc2)c2ccccc21 | n | n | n | -95 | n
COc1ccc(NC(=O)CSc2nc(-c3ccco3)cc(C(F)(F)F)n2)cc1OC | n | n | x | x | n
Cc1ccc(Cn2c(/C=C/c3ccco3)nc3ccccc32)cc1 | n | n | u | -63.6 | n
COC1=C(OC)C(=O)C(Sc2ccc3ccccc3c2)=CC1=O | n | n | x | -90.8 | n
Cc1ccc(/C=C2/C(=O)c3ccc(C(=O)O)cc3C2=O)o1 | u | n | n | -62.3 | u
CCN(c1ccc(OC)cc1)S(=O)(=O)c1csc(C(N)=O)c1 | n | n | n | n | n
Clc1ccccc1OCc1nnc(-c2ccccc2Br)o1 | n | n | n | n | n
CN(C)CCNc1ccc2nnn3c4ccc(O)cc4c(=O)c1c23 | n | n | x | n | n
Cc1ccc(C(C(=O)NC2CCCCC2)N(CC2CCCO2)C(=O)CNC(=O)c2cccs2)cc1 (stereo unspecified) | n | n | n | x | n
COc1ccc(C(=O)COC(=O)c2cnc(C)cn2)c(OC)c1 | n | n | n | -55.6 | n
Cc1ccccc1N1C(S)=C(C#N)C(=O)NC1c1ccco1 (stereo unspecified) | n | n | n | -53 | n
O=C(CSc1cn[nH]n1)Nc1cccc(C(=O)O)c1 | n | n | n | -64 | n
Cc1nn(S(=O)(=O)c2ccc(Cl)cc2)c(C)c1Sc1ccc([N+](=O)[O-])cc1 | n | n | n | n | n
COc1ccc(C(=O)Oc2ccc(/C=N/NC(=O)c3ccccc3OC)cc2[N+](=O)[O-])cc1 | n | n | n | n | n
O=C(CN1C(=O)CSC1=O)Nc1ccc2c(c1)OCCO2 | n | n | n | -55.4 | n
Cc1ccc(NC(=O)CN2C(=O)N/C(=C/c3cc(C)n(-c4ccc(C(=O)O)cc4)c3C)C2=O)cc1 | u | n | n | -53.3 | n
O=C1NCCN1CCNc1nc(NCC2CC2)nc2cc(-c3ccccc3)sc12 | x | n | x | u | x
Cc1cc2nc(-c3ccc[nH]c3=O)[nH]c2cc1C | n | -66.2 | n | n | n
N#C/C(=C/c1ccc([N+](=O)[O-])cc1)C(=O)Nc1ccccc1O | n | n | n | n | n
N#CC1=C(N)Oc2cc(O)c(Cl)cc2C1c1ccccc1F (stereo unspecified) | u | n | n | -64.4 | n
CC(c1ccco1)N(C(=O)c1cc(Cl)cc(Cl)c1)c1ccccn1 (stereo unspecified) | n | n | n | n | n
SMILES | Pin1 inhibitor | PI4K2A block | Tb PFK block | PI5P4Ka inh | Tb PGK inh
O=C(C1=C(O)C(=O)N(c2nc3ccc(Cl)cc3s2)C1c1ccco1)c1ccco1 (stereo unspecified) | u | n | n | -74 | n
Nc1nc(SCC(=O)N2N=C3/C(=C\c4ccco4)CCCC3C2c2ccco2)n[nH]1 (stereo unspecified) | n | n | x | u | n
CNc1cnc(-c2ccc(O)c(OC)c2)cn1 | x | n | x | n | x
O=C(Nc1ccc2[nH]c(=S)sc2c1)Nc1ccccc1F | n | n | n | -72.2 | x
Nc1ccc(C(=O)O)c(O)c1 | n | n | n | u | n
CN(c1ccc(C(=O)NCc2ccc3c(c2)OCO3)cc1)S(=O)(=O)c1ccccc1 | n | n | n | n | n
COc1ccc(C2CC(=O)c3ccccc3O2)cc1 (stereo unspecified) | n | n | n | n | n
